Test results: PubChem BioAssay (NCATS)
Records with an inconclusive call do not appear. The source made the active and inactive calls. The call rests on the fitted dose curve; in most records, active means well fitted curve in the direction sought with a large enough effect; inconclusive means small, poorly fitted or top-dose-only effect, or another doubt; inactive means no such curve, though single readings can be large; an effect the other way counts as inactive or inconclusive.

How the values were obtained:
[1] = molecular target: Cytochrome P450 3A4 (Homo sapiens) (UniProt P08684); test: qHTS Assay for Inhibitors and Substrates of Cytochrome P450 3A4 (AID 884); further: series mostly up to about 57 µM; nearly all actives have a fitted effect of over 50% in size
Summary of the method: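 20 nM human CYP3A4 with 25 uM Luciferin-PPXE (at KM) in 200 mM KPO4, preincubated 10 min with compound; NADPH regeneration started a 60 min RT reaction. Luciferin detected by luminescence, normalized to 57 uM ketoconazole as full inhibition.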

[2] = MultiTox-Fluor Cytotoxicity Assay - LYMP1-001 - Dead Cells (AID 946)
Summary of the method: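 AC50 from Hill fit of concentration-response; data normalized to DMSO (basal) and 15 uM tetraoctylammonium bromide (100%). LYMP1-001 lymphoblastoid cells, 2500/well, 16 hr compound at 37 C; dead-cell protease fluorescence, Ex/Em 485/520.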

[3] = MultiTox-Fluor Cytotoxicity Assay - LYMP1-001 - Live Cells (AID 947)
[4] = Cell Viability - LYMP1-002 - Assay at 16 hr (AID 948)
Summary of the method: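 Seed 2500 LYMP1-002 cells per well in complete medium and hold 5 hr at 37 C. Add compound across a concentration series and incubate 16 hr at 37 C. Add CellTiter-Glo, wait 30 min at room temperature, read luminescence.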

[5] = MultiTox-Fluor Cytotoxicity Assay - LYMP1-002 - Live Cells (AID 955)
Summary of the method: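 Human lymphoblastoid LYMP1-002 cells, 2500/well in complete medium, rested 5 hr at 37 C, then exposed to compounds for 16 hr at 37 C. Live-cell protease cleavage of GF-AFC read by fluorescence (Ex/Em 405/510) after 60 min at room temperature; AC50 from Hill fits.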

[6] = MultiTox-Fluor Cytotoxicity Assay - LYMP1-002 - Dead Cells (AID 960); further: nearly all actives have a fitted effect of over 60% in size
Summary of the method: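 Human lymphoblastoid cells (LYMP1-002), 2500/well in complete medium, were exposed to compounds for 16 hr at 37 C. Dead-cell protease activity was read as bis-AAF-R110 fluorescence (Ex/Em 485/520), normalized to DMSO and 15 uM tetraoctylammonium bromide; AC50 from Hill fits.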

[7] = MultiTox-Fluor Cytotoxicity Assay - LYMP1-003 - Dead Cells (AID 961); further: nearly all actives have a fitted effect of over 70% in size
Summary of the method: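 Human lymphoblastoid LYMP1-003 cells (2500/well) were treated with compounds for 16 hr at 37 C in complete medium. Dead-cell protease release was read by bis-AAF-R110 fluorescence (Ex/Em 485/520). AC50 came from Hill fits, normalized to DMSO and 15 uM tetraoctylammonium bromide.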

[8] = Cell Viability - LYMP1-003 - Assay at 24 hr (AID 963)
Summary of the method: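 Human lymphoblastoid LYMP1-003 cells (2500/well) were rested 5 hr at 37 C, then exposed to compounds in complete medium for 24 hr at 37 C. Cellular ATP was quantified by CellTiter-Glo luminescence, and AC50 values came from Hill fits of concentration-response data.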

[9] = Cell Viability - LYMP1-003 - Assay at 40 hr (AID 964); further: series mostly up to about 92 µM; nearly all actives have a fitted effect of over 60% in size
Summary of the method: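 Human lymphoblastoid LYMP1-003 cells, 2500/well in complete medium, rested 5 hr at 37 C, then exposed to compounds for 40 hr at 37 C. Viability read as intracellular ATP by CellTiter-Glo luminescence; AC50 from Hill fits of concentration-response data.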

[10] = Cell Viability - LYMP2-003 (AID 965);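 further: cells exposed to compounds for 24 h before reading; nearly all actives have a fitted effect of over 50% in size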
Summary of the method: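 Seed 2500 lymphoblastoid cells/well; incubate 5 hr, 37 C; add compounds; incubate 24 hr, 37 C; add CellTiter-Glo, 30 min RT; read luminescence. AC50 from Hill fit.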

[11] = Cell Viability - LYMP2-004 (AID 966); further: nearly all actives have a fitted effect of over 65% in size
Summary of the method: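 Human lymphoblastoid cells (2500/well) in complete medium were treated with compounds for 24 hr at 37 C, then intracellular ATP was measured by CellTiter-Glo luminescence. AC50 values came from Hill-equation fits of concentration-response data.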

[12] = Cell Viability - LYMP2-005 (AID 967); further: series mostly up to about 92 µM
Summary of the method: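 Acute cytotoxicity is scored as a concentration-dependent drop in intracellular ATP in human lymphoblastoid LYMP2-005 cells after 24 h compound treatment. ATP is quantified by luciferase luminescence, and AC50 is derived by Hill-equation modelling.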

[13] = Cell Viability - LYMP2-009 (AID 968); further: series mostly up to about 92 µM; nearly all actives have a fitted effect of over 55% in size
[14] = Cell Viability - LYMP2-011 (AID 969); further: nearly all actives have a fitted effect of over 60% in size
Summary of the method: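 Human lymphoblastoid cells (2500/well) were plated in complete medium, preincubated 5 hr at 37 C, then exposed to compounds for 24 hr at 37 C. Intracellular ATP was read by CellTiter-Glo luminescence, and AC50 came from Hill-equation concentration-response fits.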

[15] = Cell Viability - LYMP2-013 (AID 970); further: series mostly up to about 92 µM; nearly all actives have a fitted effect of over 55% in size
Summary of the method: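 Human lymphoblastoid cells, 2500/well, were preincubated 5 hr at 37 C, then treated with compounds for 24 hr at 37 C in complete medium. Intracellular ATP was read by CellTiter-Glo luminescence; AC50 from Hill-equation fits of concentration-response data.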

[16] = Cell Viability - LYMP2-015 (AID 971); further: nearly all actives have a fitted effect of over 55% in size
Summary of the method: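 Human lymphoblastoid cells (2500/well) in complete medium were preincubated 5 hr at 37 C, then compound-treated 24 hr at 37 C. Intracellular ATP was read by CellTiter-Glo luminescence after 30 min at room temperature; AC50 came from Hill-equation concentration-response fits.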

[17] = Cell Viability - LYMP2-017 (AID 972); further: series mostly up to about 92 µM; nearly all actives have a fitted effect of over 55% in size
Summary of the method: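 Human lymphoblastoid cells (2500/well) were seeded in complete medium, held 5 hr at 37 C, then exposed to compounds for 24 hr at 37 C. Intracellular ATP was read by CellTiter-Glo luminescence after 30 min at room temperature, with AC50 values from Hill-equation fits.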

[18] = Cell Viability - LYMP2-019 (AID 973); further: nearly all actives have a fitted effect of over 55% in size
Summary of the method: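 Human lymphoblastoid cells were seeded at 2500 cells/well, preincubated 5 hr at 37 C, then exposed to compounds for 24 hr at 37 C in complete medium. Intracellular ATP was measured by CellTiter-Glo luminescence; AC50 from Hill fits.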

[19] = Cell Viability - LYMP2-021 (AID 974)
Summary of the method: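 Human lymphoblastoid cells (2500/well) were preincubated 5 hr at 37 C, then exposed to compounds for 24 hr at 37 C in complete medium. Intracellular ATP was read by CellTiter-Glo luminescence; AC50 came from Hill-equation fits of concentration-response data.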

[20] = Cell Viability - LYMP2-023 (AID 975)
Summary of the method: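 Human lymphoblastoid cells (2500/well) were preincubated 5 hr at 37 C, then exposed to compounds for 24 hr at 37 C in complete medium. Cellular ATP was read by CellTiter-Glo luminescence, and AC50 came from Hill-equation fits.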

[21] = Cell Viability - LYMP2-025 (AID 976); further: series mostly up to about 92 µM
Summary of the method: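 Human lymphoblastoid LYMP2-025 cells (2500/well) were pre-incubated 5 hr at 37 C, then treated with compounds for 24 hr at 37 C in complete medium. Viability was read as intracellular ATP by CellTiter-Glo luminescence; AC50 from Hill fits.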

[22] = Cell Viability - LYMP2-002 (AID 977);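 further: series mostly up to about 92 µM; compound exposure lasted 24 h at 37 °C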
Summary of the method: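 Human lymphoblastoid LYMP2-002 cells, 2500 per well, exposed to compounds for 24 h at 37 C in complete medium; viability read as intracellular ATP by CellTiter-Glo luminescence, AC50 from Hill fits.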

Measured: Potency

Sequence of Cytochrome P450 3A4 (Homo sapiens) (P08684 whole entry, looked up): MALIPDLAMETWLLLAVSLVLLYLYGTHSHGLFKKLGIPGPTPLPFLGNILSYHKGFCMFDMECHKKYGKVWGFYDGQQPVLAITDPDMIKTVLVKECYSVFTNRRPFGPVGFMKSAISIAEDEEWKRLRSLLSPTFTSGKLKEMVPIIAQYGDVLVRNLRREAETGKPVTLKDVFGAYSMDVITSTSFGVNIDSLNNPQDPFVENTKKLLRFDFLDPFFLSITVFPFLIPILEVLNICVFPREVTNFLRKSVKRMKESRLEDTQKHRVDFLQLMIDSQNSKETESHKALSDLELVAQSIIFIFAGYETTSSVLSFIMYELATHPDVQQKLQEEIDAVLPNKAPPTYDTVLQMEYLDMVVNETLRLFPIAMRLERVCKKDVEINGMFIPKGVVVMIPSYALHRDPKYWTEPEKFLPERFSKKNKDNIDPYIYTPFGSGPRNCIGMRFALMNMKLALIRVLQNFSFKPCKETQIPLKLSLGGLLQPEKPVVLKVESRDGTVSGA

NC(=S)Nc1ccccc1
inactive: [1] | [2] | [3] | [4] | [5] | [6] | [7] | [8] | [9] | [10] | [11] | [12] | [13] | [14] | [15] | [16] | [17] | [18] | [19] | [20] | [21] | [22]
